Reference: PubChem BioAssay AID1985 (Southern Research Specialized Biocontainment Screening …, 2009)
Out of some 2,300 compounds screened, about 1,000 (43%) were called active. So high a share suggests a set chosen from earlier hits. The list shows a part of the results. Results with a measured potency or affinity are listed apart. A number with no mark means an inactive call. The rule behind the calls is not given here.

Test: modified counter assay using GFP fluorescence, PhoP regulon inhibitor project, dose response (AID 1985)
Conditions: S. Typhi, 4 h; series mostly up to 150 µM; inhibition: at the top concentration

SMILES	inhibition
O=C(OCc1nc2ccccc2s1)c1ccco1	-20.7%
O=C(O)CC/C(=C\c1ccccc1[N+](=O)[O-])c1nc2ccccc2s1	-10.3%
O=C1CCCC(=O)N1c1ccc(N2CCOCC2)c([N+](=O)[O-])c1	8.04%
CCn1cc(C(=O)NCCc2ccccc2)c(=O)c2cc(F)c(N3CCN(C)CC3)cc21	27.2%
CN(C)CCN1C(=O)C(O)=C(C(=O)c2cc3ccccc3o2)C1c1ccccn1 (stereo unspecified)	-2.92%
O=C(Cn1nc(Cc2ccncc2)c2ccccc2c1=O)Nc1cccnc1Cl	-17.7%
COc1ccc(N(CCCN2C(=O)c3cccc4cccc(c34)C2=O)C(=O)c2cccnc2)cc1	-14.9%
O=C(NCc1ccc2c(c1)OCO2)c1ccc2c(c1)C(=O)N(Cc1cccnc1)C2=O	21.3%
O=C(c1ccco1)N1CCCN(Cc2nc(-c3ccc4c(c3)OCO4)no2)CC1	4.01%
C1CCC(n2nnnc2CN2CCN(C3CCCC3)CC2)CC1	-7.1%
CCN(CC)CCOC(=O)c1ccc(N/C=C(/C#N)c2nc(-c3ccc(OC)c(OC)c3)cs2)cc1	-34.1%
Cc1ccc(-n2ncc3c(=O)[nH]cnc32)c(C)c1	-5.17%
N/C(=N\OC(=O)N1CCOCC1)c1ccccc1	35%
O=C(Nc1cccc(OCC(=O)N2CCOCC2)c1)c1cccc([N+](=O)[O-])c1	-2.28%
O=C1c2ccccc2C(=O)C1(CO)c1ccc(OC(F)F)cc1	-10.3%
Cc1nnc(SCC(=O)Nc2cc(S(=O)(=O)N3CCCC3)ccc2Cl)s1	-10.1%
COc1ccc(C)cc1S(=O)(=O)N1CCCC(C(=O)NCC2CCCO2)C1 (stereo unspecified)	-6.63%
COC(=O)C1=C(C(=O)OC)SC(=C2C(=S)C(C)(C)N(C(=O)C3CC3)c3ccccc32)S1	-28.7%
O=C(NCC1CC1)Nc1cccs1	37.6%
CC(C)(C)NC(=O)NC(=O)COC(=O)CCC1CCCC1	4.5%
Cc1c(C(=O)O)oc2c3c(ccc12)OCCO3	29%
CC(Nc1nc(N2CCCCC2)nc2ccccc12)c1ccccc1 (stereo unspecified)	30.2%
c1ccc(CNc2nc(N3CCN(Cc4ccccc4)CC3)nc3ccccc23)cc1	34.2%
COc1ccc(N2CCN(C(CNC(=O)c3ccc4c(c3)OCO4)c3ccco3)CC2)cc1 (stereo unspecified)	16.9%

SMILES	inhibition
COc1ccc(C(CC(=O)O)NC(=O)C2CCCCC2)cc1 (stereo unspecified)	13%
CCCOc1ccc(-c2cn3ccccc3n2)cc1	28.7%
COC(=O)c1ccc(NC(=O)c2ccccc2N(C)S(=O)(=O)c2ccccc2)cc1	5.7%
Cc1cccc(N2CCN(C(=O)CCN3C(=S)NC(C)(C)CC3C)CC2)c1C (stereo unspecified)	-23.3%
CC(C)OCCCn1c(=S)[nH]c2cc3c(cc2c1=O)OCO3	5.66%
O=C(NCc1ccccn1)c1nc(Cn2ccc([N+](=O)[O-])n2)no1	34%
CC(C)c1ccc(N(C(=O)C(F)(F)F)C(C(=O)NC2CCCCC2)c2ccncc2)cc1 (stereo unspecified)	13.1%
O=C(CN1CCCC1)Nc1ccc(-c2nc3cc(NC(=O)CN4CCCC4)ccc3o2)cc1	9.55%
CC(=O)c1c(N2CCN(c3cccc(Cl)c3)CC2)nc(=S)n(-c2ccccc2)c1C	-26.7%
COc1cccc(NC(=O)CSc2nncn2-c2ccccn2)c1	-8.62%
COc1ccc(Nc2nc(-c3ccccc3)nc3ccccc23)cc1S(=O)(=O)N1CCOCC1	4.27%
COc1ccc(OC)c(CCNC(=O)CS(=O)(=O)Cc2nc(-c3ccccc3C)oc2C)c1	0.83%
COC(=O)c1ccc(Cn2c(O)c(N=NC(N)=S)c3ccccc32)o1	-17.6%
c1ccc(CSc2ccc(-c3cccs3)nn2)nc1	1.12%
Cc1ccc2[nH]cc(CCNC(=O)c3cccnc3)c2c1	-25.4%
CCc1nnc(NC(=O)c2ccc(S(C)(=O)=O)cc2)s1	5.26%
COc1ccc(-c2csc(N)n2)cc1F	-20.7%
Nc1nc(SCC(=O)N2CCCC2)[nH]c(=O)c1NC(=O)c1cccs1	18.5%
Cc1cc(C)cc(NC(=O)CSc2nnc(CNC(=O)c3cccs3)o2)c1	-6.33%
Cc1ccc(NC(=O)OCc2cccs2)cc1	13.1%
CC(C)(C)n1nc2c(c1NC(=O)c1cccs1)CS(=O)C2 (stereo unspecified)	-9.23%
O=C(Nc1ccc(Cc2ccncc2)cc1)c1cccs1	4.58%
CCc1ccc2c(c1)CCCN2C(=O)c1ccccc1C(=O)O	-6.15%
CC1Cc2ccccc2N1S(=O)(=O)c1cccc(C(=O)N2CC(=O)Nc3ccccc32)c1 (stereo unspecified)	-7.55%

SMILES	inhibition
Cc1noc(C)c1CCC(=O)N1CCCC(CCC(=O)NCc2ccc(F)c(F)c2)C1 (stereo unspecified)	-6.11%
COc1ccc(NS(=O)(=O)c2cc(NC(=O)c3ccc(C)s3)ccc2N2CCOCC2)cc1	17%
CCCC(=O)c1c(NC)cc(C)oc1=O	-13.9%
CCOC(=O)C1=C(O)c2ccccc2C(=O)/C1=C\c1ccc(C)cc1	29%
CCOc1cc(C2NC(=O)N(C)C(C)=C2[N+](=O)[O-])ccc1OC(C)=O (stereo unspecified)	11.2%
NCCCCCc1nnc(SCc2ccc(Cl)cc2Cl)o1	3.7%
CCNc1nc(N)nc(Oc2ccc(OCCOc3ccc(Cl)cc3Cl)nn2)n1	-6.34%
CCc1nc(N)nc(N)c1-c1ccc(Cl)cc1	13.8%
COc1ccc(C2C(C#N)=C(N)Oc3n[nH]c(C)c32)cc1CSc1ccccn1 (stereo unspecified)	-16%
COc1ccc(OCC(=O)Nc2ccc3c(c2)nc(CCN2CCC(C)CC2)n3C)cc1	-9.84%
COc1ccc(CCNC2CCCCC2)cc1	-18.6%
CCOC(=O)c1cccc(NC(=O)C2CCC(CNc3c(N4CCOCC4)c(=O)c3=O)CC2)c1 (stereo unspecified)	-8.32%
Cc1ccc(-c2c(C)n([O-])c3c([n+]2=O)CCCC3)o1	-18.5%
O=C(CCNC(=O)c1ccco1)Nc1cccc(Br)c1	16.5%
O=C(CSc1ccc(Cl)cc1)c1ccco1	20.1%
CSc1ccc2c(c1)N(CCC1CCCCN1C)c1ccccc1S2 (stereo unspecified)	5.05%
c1ccc2c(c1)OC(CCCN1CCCCC1)c1ccccc1S2 (stereo unspecified)	30.4%
OCCN1CCN(CCCN2c3ccccc3Sc3ccc(C(F)(F)F)cc32)CC1	-10.2%
Cc1cc(Cl)ccc1OCCCC(=O)N1CCCc2ccccc21	-29.3%
c1ccc(-c2nc(NC3CC3)nc(-n3ccnc3)n2)cc1	-12.8%
COc1ccc(C2C(C(=O)NCc3cccnc3)c3ccccc3C(=O)N2C)cc1OC (stereo unspecified)	3.91%
N#Cc1nc(Cc2ccccc2)oc1NCCN1CCOCC1	-6.3%
c1ccc2cc3c(NCCN4CCOCC4)ccnc3cc2c1	19.5%
